Results taken from PubChem BioAssay AID1159580 (chemical genetic matrix, 2015).
“And” between values parts separate entries of the source, which are not always exact repeats. Equal entries are not always repeated. Screen size: about 5,500 compounds; about 2,000 (36%) were called active. Roughly 18% stayed inconclusive and do not appear here. Cut-off read from the data, not from the text of the source: active = normalized growth mostly below about 0.91 (no sharp cut-off); inconclusive = no clear call, values can overlap the other calls; inactive = mostly above about 0.92. The list shows a part of the results.

Assay: chemical genetic growth profiling, strain panel (AID 1159580);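 note: tested at 20 µM; growth read once vehicle control cultures reached saturation at 30 °C; 1 = growth at the plate median or of vehicle wells; lower values mean less growth of the strain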
Settings: S. cerevisiae deletion strains, growth OD

Measured: normalized growth

CC1(C)C2CC(=O)[C@]3(C)C(CC[C@@]4(C)[C@H](c5ccoc5)OC(=O)C5OC543)[C@@]2(C)[C@@H](O)C[C@H]1O (stereo not given in full)
inactive: locus YAL021C, strain ccr4, stronger effect = lower value 0.987 | locus YAL026C, strain drs2, stronger effect = lower value 1.01 | locus YAL030W, strain snc1, stronger effect = lower value 1 | locus YBL061C, strain skt5, stronger effect = lower value 1.01 | locus YBR009C, strain hhf1, stronger effect = lower value 1.02 | locus YBR021W, strain FUR4, stronger effect = lower value 1 | locus YBR023C, strain chs3, stronger effect = lower value 1.01 | locus YBR171W, strain sec66, stronger effect = lower value 1.03 | locus YBR229C, strain ROT2, stronger effect = lower value 1.01 | locus YBR231C, strain swc5, stronger effect = lower value 1.01 | locus YBR279W, strain paf1, stronger effect = lower value 1 | locus YCL011C, strain gbp2, stronger effect = lower value 1.01 | locus YCL016C, strain dcc1, stronger effect = lower value 1.01 | locus YCL029C, strain bik1, stronger effect = lower value 1.02 | locus YCL069W, strain vba3, stronger effect = lower value 1.02 | locus YCR088W, strain abp1, stronger effect = lower value 1.01 | locus YDL005C, strain med2, stronger effect = lower value 1 | locus YDL035C, strain GPR1, stronger effect = lower value 1.08 | locus YDL040C, strain nat1, stronger effect = lower value 1 | locus YDL074C, strain BRE1, stronger effect = lower value 1.09 | locus YDL101C, strain DUN1, stronger effect = lower value 1.02 | locus YDL134C, strain PPH21, stronger effect = lower value 1.04 | locus YDL185W, strain tfp1, stronger effect = lower value 0.996 | locus YDL192W, strain arf1, stronger effect = lower value 1.01 | locus YDR001C, strain nth1, stronger effect = lower value 1 | locus YDR069C, strain doa4, stronger effect = lower value 0.995 | locus YDR101C, strain arx1, stronger effect = lower value 0.98 | locus YDR137W, strain rgp1, stronger effect = lower value 1.02 | locus YDR159W, strain sac3, stronger effect = lower value 1.03 | locus YDR162C, strain NBP2, stronger effect = lower value 1.05 | locus YDR195W, strain ref2 0.968 | locus YDR297W, strain sur2, stronger effect = lower value 1.01 | locus YDR318W, strain mcm21, stronger effect = lower value 1 | locus YDR334W, strain swr1, stronger effect = lower value 1 | locus YDR335W, strain msn5, stronger effect = lower value 1.01 | locus YDR388W, stronger effect = lower value 0.976 | locus YDR392W, strain spt3, stronger effect = lower value 1.01 | locus YDR502C, strain sam2, stronger effect = lower value 1.01 | locus YEL003W, strain gim4, stronger effect = lower value 1.01 | locus YEL037C, strain rad23, stronger effect = lower value 1 | locus YEL061C, strain CIN8 (second series), stronger effect = lower value 0.994 | locus YER015W, strain faa2, stronger effect = lower value 0.997 | locus YER016W, strain bim1, stronger effect = lower value 1.01 | locus YER110C, stronger effect = lower value 0.988 | locus YER111C, strain swi4, stronger effect = lower value 1.01 | locus YER155C, strain BEM2 (second series), stronger effect = lower value 1.02 | locus YER155C, strain BEM2, stronger effect = lower value 1 | locus YER167W, strain BCK2, stronger effect = lower value 1.01 | locus YFR010W, strain ubp6, stronger effect = lower value 0.994 | locus YGL078C, strain dbp3, stronger effect = lower value 0.987 | locus YGL086W, strain mad1, stronger effect = lower value 1 | locus YGL167C, strain pmr1, stronger effect = lower value 1 | locus YGL173C, strain kem1, stronger effect = lower value 1.01 | locus YGL227W, strain vid30, stronger effect = lower value 1.03 | locus YGL240W, strain doc1, stronger effect = lower value 1.01 | locus YGL248W, strain PDE1, stronger effect = lower value 1.06 | locus YGL253W, strain hxk2, stronger effect = lower value 1 | locus YGR078C, strain PAC10, stronger effect = lower value 1.05 | locus YGR135W, strain pre9, stronger effect = lower value 1 | locus YGR252W, strain gcn5, stronger effect = lower value 0.913 | locus YHR013C, strain ard1, stronger effect = lower value 1.02 | locus YHR027C, strain rpn1, stronger effect = lower value 0.985 | locus YHR030C, strain SLT2, stronger effect = lower value 1.02 and 1.04 | locus YHR079C, strain IRE1 (second series), stronger effect = lower value 0.985 | locus YHR079C, strain IRE1, stronger effect = lower value 1.03 | locus YHR094C, strain hxt1, stronger effect = lower value 0.982 | locus YHR129C, strain ARP1, stronger effect = lower value 1.03 | locus YHR142W, strain chs7, stronger effect = lower value 0.989 | locus YHR200W, strain rpn10, stronger effect = lower value 0.996 | locus YIL066C, strain RNR3, stronger effect = lower value 1.02 | locus YIL073C, strain SPO22, stronger effect = lower value 1.12 | locus YIL125W, strain kgd1, stronger effect = lower value 0.992 | locus YIR030C, strain dcg1, stronger effect = lower value 0.985 | locus YJL092W, strain hpr5, stronger effect = lower value 1 | locus YJL095W, strain BCK1 (second series), stronger effect = lower value 1.02 | locus YJL095W, strain BCK1, stronger effect = lower value 1.07 and 1.01 | locus YJL115W, strain asf1, stronger effect = lower value 0.999 | locus YJL129C, strain trk1, stronger effect = lower value 1.02 | locus YJL134W, strain LCB3, stronger effect = lower value 1.01 | locus YJL154C, strain vps35, stronger effect = lower value 0.999 | locus YJL164C, strain tpk1, stronger effect = lower value 1.01 | locus YJL166W, strain qcr8, stronger effect = lower value 1.01 | locus YJL168C, strain set2, stronger effect = lower value 1 | locus YJL187C, strain SWE1 (second series), stronger effect = lower value 1.03 | locus YJL187C, strain SWE1, stronger effect = lower value 1.01 | locus YJR066W, strain TOR1, stronger effect = lower value 0.964 | locus YKL009W, strain mrt4, stronger effect = lower value 0.998 | locus YKL068W, stronger effect = lower value 0.984 | locus YKL085W, strain MDH1 (second series), stronger effect = lower value 0.989 | locus YKL085W, strain MDH1, stronger effect = lower value 0.989 | locus YKL160W, strain elf1, stronger effect = lower value 1.02 | locus YKL190W, strain CNB1, stronger effect = lower value 1.01 | locus YKR001C, strain vps1, stronger effect = lower value 0.997 | locus YKR026C, strain gcn3, stronger effect = lower value 1.01 | locus YKR091W, strain srl3, stronger effect = lower value 1.01 | locus YLL001W, strain dnm1, stronger effect = lower value 0.999 | locus YLL026W, stronger effect = lower value 1 | locus YLL041C, strain sdh2, stronger effect = lower value 0.997 | locus YLR027C, strain aat2, stronger effect = lower value 1.01 | locus YLR039C, strain RIC1, stronger effect = lower value 1.17 | locus YLR058C, strain SHM2, stronger effect = lower value 1.03 | locus YLR102C, strain apc9, stronger effect = lower value 0.989 | locus YLR113W, strain HOG1, stronger effect = lower value 0.988 | locus YLR221C, strain rsa3, stronger effect = lower value 1.01 | locus YLR258W, strain gsy2, stronger effect = lower value 1.01 | locus YLR262C, strain YPT6 (second series), stronger effect = lower value 1.01 | locus YLR268W, strain sec22, stronger effect = lower value 1.02 | locus YLR320W, strain mms22, stronger effect = lower value 1 | locus YLR342W, strain FKS1 (second series), stronger effect = lower value 1.04 | locus YLR342W, strain FKS1, stronger effect = lower value 1.02 | locus YLR357W, strain rsc2, stronger effect = lower value 1.01 | locus YLR370C, strain arc18, stronger effect = lower value 0.996 | locus YLR371W, strain rom2, stronger effect = lower value 0.992 | locus YLR384C, strain iki3, stronger effect = lower value 0.99 | locus YLR418C, strain cdc73, stronger effect = lower value 0.974 | locus YML016C, strain PPZ1, stronger effect = lower value 1.01 | locus YML032C, strain rad52, stronger effect = lower value 0.986 | locus YML120C, strain ndi1, stronger effect = lower value 1.01 | locus YML124C, strain tub3, stronger effect = lower value 0.992 | locus YMR058W, strain fet3, stronger effect = lower value 1 | locus YMR078C, strain ctf18, stronger effect = lower value 0.988 | locus YMR125W, strain sto1, stronger effect = lower value 1.01 | locus YMR129W, stronger effect = lower value 1 | locus YMR205C, strain PFK2, stronger effect = lower value 1.03 | locus YMR223W, strain ubp8, stronger effect = lower value 0.985 | locus YMR231W, strain pep5, stronger effect = lower value 1.01 | locus YMR263W, strain SAP30, stronger effect = lower value 1.01 | locus YMR307W, strain GAS1, stronger effect = lower value 1.15 | locus YNL067W, strain RPL9B, stronger effect = lower value 1.02 | locus YNL071W, strain lat1, stronger effect = lower value 1 | locus YNL153C, strain GIM3, stronger effect = lower value 1.06 | locus YNL183C, strain NPR1, stronger effect = lower value 0.967 | locus YNL209W, strain ssb2, stronger effect = lower value 0.997 | locus YNL233W, strain BNI4, stronger effect = lower value 1.06 | locus YNL248C, strain rpa49, stronger effect = lower value 1 | locus YNL250W, strain rad50, stronger effect = lower value 1.03 | locus YNL271C, strain bni1, stronger effect = lower value 0.968 | locus YNL298W, strain CLA4, stronger effect = lower value 0.991 | locus YNL307C, strain MCK1, stronger effect = lower value 0.987 | locus YNL322C, strain KRE1 (second series), stronger effect = lower value 1.03 | locus YNR049C, strain mso1, stronger effect = lower value 0.997 | locus YNR052C, strain pop2, stronger effect = lower value 0.975 | locus YOL012C, strain htz1 1.54 | locus YOL147C, strain pex11, stronger effect = lower value 0.982 | locus YOR001W, strain rrp6, stronger effect = lower value 1.01 | locus YOR061W, strain CKA2, stronger effect = lower value 1.01 | locus YOR069W, strain VPS5, stronger effect = lower value 1.01 | locus YOR070C, strain gyp1, stronger effect = lower value 1 | locus YOR080W, strain dia2, stronger effect = lower value 0.999 | locus YOR083W, strain WHI5, stronger effect = lower value 1.02 | locus YOR106W, strain vam3, stronger effect = lower value 1.01 | locus YOR136W, strain idh2, stronger effect = lower value 0.986 | locus YOR144C, strain elg1, stronger effect = lower value 0.979 | locus YOR184W, strain ser1, stronger effect = lower value 1.01 | locus YOR231W, strain MKK1, stronger effect = lower value 1.03 | locus YOR265W, strain rbl2, stronger effect = lower value 0.983 | locus YOR270C, strain vph1, stronger effect = lower value 0.904 | locus YOR290C, strain snf2, stronger effect = lower value 1.02 | locus YOR316C, strain cot1, stronger effect = lower value 0.979 | locus YPL051W, strain arl3, stronger effect = lower value 0.994 | locus YPL078C, strain atp4, stronger effect = lower value 1.03 | locus YPL106C, strain sse1, stronger effect = lower value 1.02 | locus YPL240C, strain hsp82, stronger effect = lower value 1 | locus YPL241C, strain CIN2, stronger effect = lower value 1.02 | locus YPL256C, strain CLN2, stronger effect = lower value 1.03 | locus YPR119W, strain clb2, stronger effect = lower value 0.978 | locus YPR141C, strain kar3, stronger effect = lower value 0.99 | locus YPR163C, strain tif3, stronger effect = lower value 0.997 | locus YPR167C, strain met16, stronger effect = lower value 1 | strain wtn01, stronger effect = lower value 1
